# TDP1 inh: inhibitors of human tyrosyl-DNA phosphodiesterase TDP1. Potency, µM (highest dose often 130 µM), for inactives: top-dose activity change, negative = inhibition, most hits filed as inhibitors. Q9NUW8. 350,000 compounds, 0.28% hits. recombinant TDP1, AlphaScreen DNA substrate cleavage. AID 485290; note: % is set by controls: 0 for no effect and ±100 for the full control effect; nearly all actives have a fitted effect of over 40% in size
#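 Here, a 5' biotin and 3' phosphotyrosine-FITC DNA oligonucleotide reports Tdp1 activity: intact substrate bridges AlphaScreen beads, while cleavage leaves a 3' phosphate and drops signal. All incubations at room temperature.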
# POLH inh: blocks human DNA polymerase eta activity | AID 588591 | Potency, µM (doses to about 114 µM), for inactives: top-dose activity change, negative = inhibition, most hits filed as inhibitors | recombinant Pol eta, fluorescent DNA replication assay | 390,000 compounds, 1.2% hits; note: % is set by controls: 0 for no effect and ±100 for the full control effect
#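 Pol eta at 10 nM preincubated with compounds 15 min at room temperature; reaction started with fluorescent substrate (50 nM final) and read kinetically at 0 and 10 min.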
# Pol beta inh: DNA polymerase beta (human) inhibition; Pol beta primer extension/strand displacement, fluorescence kinetic; 340,000 compounds, 1.3% hits; Potency, µM (highest dose often 114 µM), inactives show at the highest dose activity change, negative = inhibition, most hits filed as inhibitors; note: % is set by controls: 0 for no effect and ±100 for the full control effect
#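 Homogeneous kinetic assay of primer extension and strand displacement by 10 nM Pol beta, preincubated 15 min at room temperature with compound before 50 nM substrate (final) was added. Read at 0 and 10 min; four-parameter Hill fit.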
# POLK inh: blocks human DNA polymerase kappa activity | 400,000 compounds, 0.53% hits | Q9UBT6 | purified Pol kappa, fluorescent DNA synthesis assay, 10 min | AID 588579 | Potency, µM (titrated, usually from 107 µM), without a hit: at the top dose activity, negative = inhibition, most hits filed as inhibitors; note: % is set by controls: 0 for no effect and ±100 for the full control effect
#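 First, compounds were pin-transferred onto 10 nM Pol kappa. After 15 min at room temperature, substrate was added to 50 nM final. Fluorescence was then measured kinetically at 0 and 10 min.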
# Pol iota inh: DNA polymerase iota (human) inhibition; AID 588590; 390,000 compounds, 1% hits; Potency, µM (series often up to 115 µM), for the others: at the highest dose activity, negative = inhibition, hits mostly inhibitors; Pol iota fluorescent replication assay, 10 min
# Target sequence (Q9UNA4 whole entry, looked up): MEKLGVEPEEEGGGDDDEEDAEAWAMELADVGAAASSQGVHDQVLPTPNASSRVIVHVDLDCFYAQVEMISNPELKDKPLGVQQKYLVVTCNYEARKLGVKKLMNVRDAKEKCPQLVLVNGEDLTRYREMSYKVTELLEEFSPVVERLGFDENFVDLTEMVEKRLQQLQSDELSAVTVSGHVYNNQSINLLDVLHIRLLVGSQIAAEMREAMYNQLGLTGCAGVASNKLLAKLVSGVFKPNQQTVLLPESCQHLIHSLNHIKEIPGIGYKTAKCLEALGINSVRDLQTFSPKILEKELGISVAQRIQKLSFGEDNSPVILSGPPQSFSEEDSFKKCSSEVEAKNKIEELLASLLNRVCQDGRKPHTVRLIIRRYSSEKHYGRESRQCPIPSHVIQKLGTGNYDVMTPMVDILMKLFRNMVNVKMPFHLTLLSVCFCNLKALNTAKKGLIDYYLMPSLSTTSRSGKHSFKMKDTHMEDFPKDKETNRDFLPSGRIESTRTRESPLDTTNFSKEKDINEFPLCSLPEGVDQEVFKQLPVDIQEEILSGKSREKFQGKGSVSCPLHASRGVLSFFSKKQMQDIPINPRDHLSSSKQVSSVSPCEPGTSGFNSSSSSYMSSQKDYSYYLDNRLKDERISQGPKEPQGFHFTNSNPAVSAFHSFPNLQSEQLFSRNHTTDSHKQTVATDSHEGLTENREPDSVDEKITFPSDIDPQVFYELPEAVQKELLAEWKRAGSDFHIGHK
#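 Fluorescent replication assay read twice, at 0 min and 10 min after adding 50 nM (final) substrate. Enzyme (10 nM) and compounds were first incubated 15 min at room temperature; enzyme-free buffer wells were negative controls.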
# Starred values were filed as active, the others as inactive; ? = inconclusive; nt = no result shown; ! = not active in a repeat; [ ] = another dose, or the depositor's remark. Compounds with a hit are over-represented: about 2.4% of the library has one in this group of screens. Calls come from the whole dose curve; as a rule, active = well fitted curve in the direction sought with a large enough effect; inconclusive = small, poorly fitted or top-dose-only effect, or another doubt; inactive = no such curve, though single readings can be large; an effect the other way counts as inactive or inconclusive. Potency is the fitted concentration of half-maximal effect.
SMILES,TDP1 inh,POLH inh,Pol beta inh,POLK inh,Pol iota inh
Cc1ccc(NCCN(C)C)c2c(=O)c3cc(O)ccc3sc12,nt,?,nt,?,89µM*
CCN(CC(=O)Nc1ccc(NC(C)=O)cc1)C(=O)c1cccc(-n2cccc2)c1,nt,?,nt,-42%,56µM*
Cc1ccc(C(=O)O/N=C(\N)c2cccc([N+](=O)[O-])c2)cc1,3%,-18%,10%,-5%,10%[58.9 µM]
Cc1cccc(OCC(=O)Nc2cc(NC(=O)COc3cccc(C)c3C)cc(C(=O)O)c2)c1C,nt,?,10µM*,7%,-10%
Cc1c(C(=O)OCc2ccccc2)[nH]c2c1C(=O)CC(c1ccco1)C2 (stereo not drawn),?,22µM*,11µM*,?,-93%
CCC(C)Sc1nc2c(c(=O)[nH]1)C(c1cccs1)C1=C(CCCC1=O)N2 (stereo not drawn),-1%,?,25µM*,-42%,?
S=c1[nH]nc(-c2cccnc2)n1/N=C/C=C/c1ccco1,40µM*,?,13µM*,-36%,?
Cc1cnc(C(=O)OCC(=O)Nc2ncc(Cl)cc2Cl)cn1,-11%,50µM*,nt,-18%,?
Cc1ccc(/C=C/C2=C[C@]3(C)C[C@]2(C)[C@H](c2ccc(C)cc2)CC3=O)cc1,4%,nt,nt,nt,nt
COCCn1c(=O)c(-c2ccc(Cl)cc2)nc2cnc(N3CCNCC3)nc21,nt,nt,nt,8%[60.1 µM],nt
COc1cc2c(C(=O)N3CCN(c4cccc(C(F)(F)F)c4)CC3)cn(CC(C)C)c(=O)c2cc1OC,1%,-21%,-5%,-13%[60.1 µM],89µM*
c1ccc(Cc2nnc3sc(-c4ccco4)nn23)cc1,-7%,25µM*,-15%,79µM*,40µM*
CCCC(C)NC(=O)c1c2c(nc3ccccc13)CCC2 (stereo not drawn),-4%,?,18µM*,?,?
CCN(CC)c1ccc(/C=C/c2sc3ccccc3[n+]2CCCCI)cc1,nt,nt,nt,?,50µM*
CCOc1ccc2nc(SCC(=O)NC(=O)NCc3ccco3)sc2c1,3%,-9%,24%,0%,0%
NCCCCCc1nnc(SCc2ccc(F)cc2)o1,-3%,-5%,35%,-4%,1%
COc1cccc(NC(=O)Cn2nc(N3CCN(c4ccccc4)CC3)ccc2=O)c1,5%,-13%,16%,-19%,-18%
COCCN(C(=O)COC(=O)/C=C/c1ccc(OC)c(OC)c1)c1c(N)n(Cc2ccccc2)c(=O)[nH]c1=O,nt,-1%,nt,3%,2%
C=CCn1c(SCC(=O)O)nnc1-c1cccc(Cl)c1,0%,-15%,-3%,-2%,?
O=[N+]([O-])c1cc(-c2ccc(/C=N\n3cnnc3)o2)cc([N+](=O)[O-])c1,nt,?,56µM*,?,22µM*
COc1cc2c(C(=O)N3CCN(c4cc(Cl)ccc4C)CC3)cn(CC(C)C)c(=O)c2cc1OC,6%,-2%,14%,0%,?
CSc1ccccc1NC(=O)COC(=O)/C=C/c1ccco1,nt,?,nt,0%,?
O=C(Nc1cccnc1Cl)c1cc(-c2ccc(O)cc2)on1,50µM*,-5%,-23%,-6%,?
O=C(O)c1ccc(Cn2ccc3ccccc32)o1,nt,45µM*,?,-10%,10%
COc1ccc(NC(=O)COC(=O)c2ccc(C)c(S(=O)(=O)N3CCCCC3)c2)cc1,40µM*,-9%,nt,-11%,?
SMILES,TDP1 inh,POLH inh,Pol beta inh,POLK inh,Pol iota inh
C=C(NC(=O)C(=C)NC(=O)c1csc(C2=NC3c4csc(n4)C4NC(=O)c5csc(n5)C(C(C)(O)C(C)O)NC(=O)C5CSC(=N5)/C(=C/C)NC(=O)C(C(C)O)NC(=O)c5csc(n5)C3(CC2)NC(=O)C(C)NC(=O)C(=C)NC(=O)C(=C)NC(=O)C(C(C)C)NC2C=Cc3c(C(C)O)cc(nc3C2O)C(=O)OC4C)n1)C(N)=O (stereo not drawn),nt,?,nt,-19%,22µM*
S=c1[nH]nc(-c2ccccc2)n1/N=C/C=C/c1ccco1,3%,-19%,45µM*,-17%,52%
Cc1ccc(-c2nn(-c3ccccc3)cc2C2CC(c3ccccc3)=NN2C(=O)CCC(=O)O)cc1 (stereo not drawn),nt,9%,1%,-14%,-1%
Cc1cccc(NC(=O)C(=O)c2cc(C)n(-c3ccccc3)c2C)c1C,11%,-18%,-27%,-4%,12%
COc1ccc2cc3c(N)nn(C(=O)c4ccccc4[N+](=O)[O-])c3nc2c1,-1%,0%,2%,-13%,18%
Cc1c(C(=O)OCCOC(C)C)[nH]c2c1C(=O)CC(c1ccco1)C2 (stereo not drawn),-5%,25µM*,20µM*,79µM*,?
COc1cccc2c1cc1c(=O)n(CC(=O)NCc3ccc(N(C)C)cc3)nc(C)n12,6%,-10%,7%,2%,-4%
O=C(CSc1ncc(-c2ccccc2)nn1)NCc1ccco1,-1%,-24%,28µM*,-5%,?
COc1ccccc1NC(=O)C(OC(=O)CNC(=O)c1ccccc1)c1ccccc1 (stereo not drawn),0%,nt,nt,nt,nt
CCOc1cccc(-c2nn3c(-c4ccco4)nnc3s2)c1,-2%,20µM*,7%,5%,22%
Cc1ccc2cc3c(N)c4c(C)ccc(C)c4nc3nc2c1,-5%,?,25µM*,-33%,?
Cc1ccc(C)c(S(=O)(=O)c2nnn3c2nc(N2CCCC2)c2sccc23)c1,0%,-4%,40%,7%,17%
O=c1oc2c(O)c(O)cc3c(=O)oc4c(O)c(O)cc1c4c23,0.1µM*,0.79µM*,0.16µM*,0.79µM*!,1.1µM*!
Oc1ccc(/C=N/Nc2cc(N3CCCC3)nc(N3CCCC3)n2)cc1,5%,-6%,32%,-6%,3.5µM*
Cc1ccc(-n2c(SCC(=O)NCc3ccco3)nc3sc(C)c(C)c3c2=O)cc1,0%[56.1 µM],2%,1%,-21%,-5%
COc1ccc(-c2nc3n(n2)C(c2ccc(OC)c(OC)c2)C(C(=O)Nc2cccnc2)=C(C)N3)cc1 (stereo not drawn),5%,50µM*,1%,-8%[60.1 µM],2%
CN1CCCc2cc(/C=C/c3ccnc4ccccc34)ccc21,nt,nt,nt,1%,11%
COc1ccc(-n2ncc3c(NC4CCCC4)ncnc32)cc1,10%,-10%,?,0%[60.1 µM],16%
Cc1ccc2c(=O)cc(C(=O)Nc3ccc(S(=O)(=O)Nc4ncccn4)cc3)oc2c1C,2%,2%,42%,15%,22%
CC(C)(C)NC(=O)COC(=O)c1c2c(nc3ccccc13)CCC2,nt,50µM*,45µM*,-43%,?
O=c1oc2c3c4c(cc2s1)CCCN4CCC3,14µM*,?,22µM*,?,11µM*
CCCCn1c(=NC(=O)c2cc3ccccc3o2)c(C(=O)OCC)cc2c(=O)n3ccccc3nc21,6%,-8%,14%,-17%,45%
